Seven compounds from PubChem BioAssay (EPA / NIEHS) can be followed below.

Test [1] deals with CCAAT/enhancer-binding protein beta (Homo sapiens) (UniProt P17676). In words: ATG_C_EBP_CIS: Attagene CIS-FACTORIAL HepG2 Assay for human CCAAT/Enhancer Binding Protein (C/EBP) beta (AID 2282927). To be noted: HepG2 Attagene cis-factorial transcription factor reporter; actives raise or lower the signal. An outline of the steps: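 Endogenous transcription factor activity in human liver HepG2 cells is inferred from induction of a CEBPB-linked reporter mRNA. Exposure lasts 24 h; activity is fitted in both directions relative to DMSO.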

Test [2] can be described thus: ATG_CMV_CIS: Attagene CIS-FACTORIAL HepG2 Assay for human CMV (Internal Marker) (AID 2282928).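 Further: endpoint acts as a background internal control marker rather than a target.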 To be noted: HepG2 CMV promoter reporter, transcription factor profiling; actives raise or lower the signal. An outline of the steps: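 After transient transfection of HepG2 with reporter transcription units driven by cis-regulatory promoters, cells receive test chemical for 24 h. Labeled reporter amplicons, digested with HpaI, are sized and quantified by capillary electrophoresis against DMSO.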

Test [3] can be described thus: ATG_DR4_LXR_CIS: Attagene CIS-FACTORIAL HepG2 Assay for human Liver X Receptor (LXR), DR4 submotif (AID 2282929). To be noted: HepG2 Attagene DR4 cis-reporter, mRNA transcription; actives raise or lower the signal. An outline of the steps:
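The endpoint is DR4-element-driven reporter transcripts after 24 h chemical exposure of transfected HepG2 cells. These were measured via RT-PCR and capillary electrophoresis, and gain or loss of signal was fitted relative to DMSO controls.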

For test [4], the target named is Aryl hydrocarbon receptor (Homo sapiens) (UniProt P35869). In words: ATG_Ahr_CIS: Attagene CIS-FACTORIAL HepG2 Assay for human Aryl Hydrocarbon Receptor (Ahr) (AID 2282930). To be noted: HepG2 AhR cis-factorial reporter transcription; actives raise or lower the signal. An outline of the steps:
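Transient MRTU transfection of HepG2 → 24 h compound exposure → total RNA, oligo(dT) RT → PCR, 6-FAM extension, HpaI cut → CE fluorescence. DMSO = baseline; bidirectional curve fit.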

Test [5] can be described thus: ATG_AP_1_CIS: Attagene CIS-FACTORIAL HepG2 Assay for human Activator Protein 1 (AP-1) (AID 2282931). To be noted: HepG2 Attagene cis-factorial AP-1 reporter mRNA; actives raise or lower the signal. Summed up:
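Readout is reporter transcript level from endogenous transcription factor activity, quantified by RT-PCR with fluorescent primer extension and capillary electrophoresis. Transiently transfected HepG2 cells, 24 h exposure. Curves fitted both directions versus DMSO.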

Test [6] can be described thus: ATG_AP_2_CIS: Attagene CIS-FACTORIAL HepG2 Assay for human Activator Protein 2 (AP-2) (AID 2282932). To be noted: HepG2 AP-2 cis-reporter, Attagene transcription factor profiling; actives raise or lower the signal. An outline of the steps:
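Step one: transient transfection of HepG2 with reporter transcription units. Step two: 24 h chemical exposure. Step three: RNA extraction, RT-PCR, labelled fragment analysis by capillary electrophoresis; DMSO serves as baseline.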

Test [7] has as its target Retinoic acid receptor alpha (Homo sapiens) (UniProt P10276). In words: ATG_DR5_RAR_CIS: Attagene CIS-FACTORIAL HepG2 Assay for human Retinoic Acid Receptor Alpha (RARE), DR5 submotif (AID 2282934). To be noted: HepG2 Attagene cis-factorial RARE DR5 reporter, mRNA; actives raise or lower the signal. Summed up: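 Transient MRTU transfection of HepG2; 24 h compound treatment; TriZol RNA, oligo(dT) RT, PCR, FAM labelling, capillary electrophoresis. Bidirectional fit vs DMSO. Endogenous TF activity at DR5 RARE.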

Test [8] can be described thus: ATG_E_Box_CIS: Attagene CIS-FACTORIAL HepG2 Assay for human Enhancer Box (E-box) (AID 2282936). To be noted: HepG2 E-box cis-reporter transcription, actives raise or lower the signal. Summed up:
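DMSO served as negative control and baseline for bidirectional fitting. Human hepatoma HepG2 cells, transiently transfected with cis-reporter constructs, were dosed 24 h; reporter mRNA read by RT-PCR and capillary electrophoresis.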

Test [9] can be described thus: ATG_M_61_CIS: Attagene CIS-FACTORIAL HepG2 Assay for M61 Transcription Factor (Internal Marker) (AID 2282937). To be noted: HepG2 Attagene CIS-FACTORIAL M61 internal marker reporter; actives raise or lower the signal. Summed up: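 Readout is reporter mRNA by RT-PCR, fluorescent primer extension and capillary electrophoresis, with gain or loss fitted relative to DMSO. Transfected HepG2 cells carrying endogenous-TF-driven cis reporters were exposed to chemicals for 24 hours.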

Test [10] is described as follows: ATG_EGR_CIS: Attagene CIS-FACTORIAL HepG2 Assay for human Early Growth Response 1 (EGR1) (AID 2282938). To be noted: HepG2 Attagene CIS-FACTORIAL EGR reporter mRNA; actives raise or lower the signal. An outline of the steps: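 After 24 h compound exposure, RNA from reporter-transfected HepG2 cells was reverse-transcribed, PCR-amplified, fluorescently labelled and resolved by capillary electrophoresis. EGR1 reporter transcript changes, up or down, were fitted against DMSO, reflecting endogenous transcription-factor activity.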

A short description of test [11]: ATG_M_19_CIS: Attagene CIS-FACTORIAL HepG2 Assay for M19 Transcription Factor (Internal Marker) (AID 2282939). To be noted: HepG2 Attagene CIS-FACTORIAL M19 internal marker reporter; actives raise or lower the signal. An outline of the steps:
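Following a 24 h exposure, RNA from transfected HepG2 cells was reverse-transcribed, PCR-amplified with reporter-specific primers, end-labelled with 6-FAM and HpaI-digested before capillary separation. Values represent gain or loss versus DMSO.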

A short description of test [12]: ATG_Ets_CIS: Attagene CIS-FACTORIAL HepG2 Assay for human Erythroblast Transformation Specific (ETS) (AID 2282941). To be noted: HepG2 ETS cis-reporter transcription, actives raise or lower the signal. Summed up:
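Human HepG2 hepatoma cells were transiently transfected with promoter-driven reporter constructs and treated for 24 hours. Reporter transcripts were quantified by RT-PCR with fluorescent primer extension; bidirectional curve fitting used DMSO as reference.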

The target in test [13] is Hepatocyte nuclear factor 3-beta (Homo sapiens) (UniProt Q9Y261). In words: ATG_FoxA2_CIS: Attagene CIS-FACTORIAL HepG2 Assay for human Forkhead box A2 (FOXA2) (AID 2282942). To be noted: HepG2 cis-reporter transcription factor activity, 24 h; actives raise or lower the signal. An outline of the steps:
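Endogenous transcription factor activity is captured via cis-element-driven reporter transcripts in transfected HepG2. Total RNA taken at 24 h post-dosing; labelled RT-PCR products resolved by capillary electrophoresis. Gain or loss fitted versus DMSO.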

Test [14] can be described thus: ATG_FoxO_CIS: Attagene CIS-FACTORIAL HepG2 Assay for human Forkhead box O (FoxO) (AID 2282943). To be noted: HepG2 Attagene cis-reporter, FoxO element, mRNA; actives raise or lower the signal. An outline of the steps: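 HepG2, transient MRTU transfection (cis element, endogenous TFs). Dose 24 h. TriZol RNA → oligo(dT) RT → PCR → 6-FAM primer extension → HpaI cut → CE. Gain/loss vs DMSO.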

A short description of test [15]: ATG_GATA_CIS: Attagene CIS-FACTORIAL HepG2 Assay for human GATA Binding Protein (AID 2282944). To be noted: HepG2 GATA cis-element reporter, Attagene multiplex mRNA; actives raise or lower the signal. Summed up: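 DMSO serves as negative control and baseline for bidirectional fitting of reporter mRNA changes. HepG2 cells bearing transiently transfected cis-promoter reporters were exposed 24 h; transcripts detected via RT-PCR and capillary electrophoresis.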

Test [16] is described as follows: ATG_GLI_CIS: Attagene CIS-FACTORIAL HepG2 Assay for human Zinc Finger Protein GLI1 (AID 2282945). To be noted: HepG2, Attagene cis-factorial reporter mRNA, GLI element; actives raise or lower the signal. Summed up: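 Bidirectional curve fits relative to DMSO, using reporter mRNA levels from RT-PCR plus capillary electrophoresis. Cells were HepG2 transiently carrying cis-regulated reporter constructs, harvested 24 h after dosing.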

Test [17] can be described thus: ATG_BRE_CIS: Attagene CIS-FACTORIAL HepG2 Assay for human Bone Morphogenetic Protein (BMP) Response Element (BRE) (AID 2282933). To be noted: HepG2 BMP response element reporter, Attagene transcription factor profiling; actives raise or lower the signal. An outline of the steps: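 Gain- or loss-of-signal was derived by bidirectional fitting against DMSO controls. The signal came from reporter mRNA, measured by RT-PCR and capillary electrophoresis, in HepG2 cells transiently carrying multiple reporter units and dosed for 24 h.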

Test [18] has as its target Transcription factor E2F1 (Homo sapiens) (UniProt Q01094). In words: ATG_E2F_CIS: Attagene CIS-FACTORIAL HepG2 Assay for human E2F Transcription Factor 1 (AID 2282935). To be noted: HepG2 Attagene cis-reporter, E2F reporter RNA transcripts; actives raise or lower the signal. An outline of the steps: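 Total RNA from 24 h-treated, reporter-transfected HepG2 cells undergoes DNase I treatment, oligo(dT) reverse transcription, PCR and 6-FAM primer extension before capillary electrophoresis.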

The structures appear in SMILES notation. The source made the active and inactive calls. How the source made its calls: active means hit-call score of the fitted dose curve at least 0.9, where 1 is the maximum; inactive means score below 0.9.

Sequence of Aryl hydrocarbon receptor (Homo sapiens) (P35869 whole entry, looked up): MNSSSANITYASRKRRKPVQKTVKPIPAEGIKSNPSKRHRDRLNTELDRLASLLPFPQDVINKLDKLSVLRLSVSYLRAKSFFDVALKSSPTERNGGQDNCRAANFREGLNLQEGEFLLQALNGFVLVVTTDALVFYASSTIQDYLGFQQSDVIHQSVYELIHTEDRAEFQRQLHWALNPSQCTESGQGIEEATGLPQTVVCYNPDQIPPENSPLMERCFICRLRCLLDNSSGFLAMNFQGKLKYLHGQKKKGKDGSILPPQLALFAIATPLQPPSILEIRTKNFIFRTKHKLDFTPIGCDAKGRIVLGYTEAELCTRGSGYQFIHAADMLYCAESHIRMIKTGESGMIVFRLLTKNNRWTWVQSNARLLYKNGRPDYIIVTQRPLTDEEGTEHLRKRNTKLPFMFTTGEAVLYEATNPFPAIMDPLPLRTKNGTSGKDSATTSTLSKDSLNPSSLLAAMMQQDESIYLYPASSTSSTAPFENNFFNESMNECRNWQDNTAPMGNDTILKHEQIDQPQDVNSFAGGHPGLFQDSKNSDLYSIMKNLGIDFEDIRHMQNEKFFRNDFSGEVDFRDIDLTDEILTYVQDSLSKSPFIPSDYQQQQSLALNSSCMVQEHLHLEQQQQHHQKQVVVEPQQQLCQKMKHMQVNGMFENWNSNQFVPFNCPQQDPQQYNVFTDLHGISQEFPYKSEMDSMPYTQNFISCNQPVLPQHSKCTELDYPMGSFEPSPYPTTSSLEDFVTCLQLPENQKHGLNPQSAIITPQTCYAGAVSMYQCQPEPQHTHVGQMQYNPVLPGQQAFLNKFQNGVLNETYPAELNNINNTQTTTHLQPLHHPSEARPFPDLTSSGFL
Sequence of Hepatocyte nuclear factor 3-beta (Homo sapiens) (Q9Y261 whole entry, looked up): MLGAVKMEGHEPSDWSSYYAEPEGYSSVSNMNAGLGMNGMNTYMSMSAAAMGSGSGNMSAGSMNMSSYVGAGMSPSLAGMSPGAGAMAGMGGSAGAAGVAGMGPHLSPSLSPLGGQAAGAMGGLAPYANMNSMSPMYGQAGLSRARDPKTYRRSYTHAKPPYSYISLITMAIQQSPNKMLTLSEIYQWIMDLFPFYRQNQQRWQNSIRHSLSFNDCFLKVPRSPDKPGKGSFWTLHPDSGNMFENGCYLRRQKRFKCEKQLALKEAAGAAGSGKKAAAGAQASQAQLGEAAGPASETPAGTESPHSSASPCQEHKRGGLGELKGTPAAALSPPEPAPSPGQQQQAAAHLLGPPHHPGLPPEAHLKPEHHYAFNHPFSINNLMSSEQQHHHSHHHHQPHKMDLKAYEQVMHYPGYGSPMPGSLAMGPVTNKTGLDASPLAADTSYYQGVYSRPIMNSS
Sequence of CCAAT/enhancer-binding protein beta (Homo sapiens) (P17676 whole entry, looked up): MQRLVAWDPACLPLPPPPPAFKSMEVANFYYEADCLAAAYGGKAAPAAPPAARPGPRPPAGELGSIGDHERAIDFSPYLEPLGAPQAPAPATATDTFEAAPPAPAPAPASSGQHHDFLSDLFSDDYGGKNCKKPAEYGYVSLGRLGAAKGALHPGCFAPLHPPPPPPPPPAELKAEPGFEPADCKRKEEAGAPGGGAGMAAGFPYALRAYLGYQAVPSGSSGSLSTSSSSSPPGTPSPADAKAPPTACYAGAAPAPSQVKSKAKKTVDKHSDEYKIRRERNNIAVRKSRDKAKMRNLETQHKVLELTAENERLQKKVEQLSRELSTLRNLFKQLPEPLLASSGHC
Sequence of Retinoic acid receptor alpha (Homo sapiens) (P10276 whole entry, looked up): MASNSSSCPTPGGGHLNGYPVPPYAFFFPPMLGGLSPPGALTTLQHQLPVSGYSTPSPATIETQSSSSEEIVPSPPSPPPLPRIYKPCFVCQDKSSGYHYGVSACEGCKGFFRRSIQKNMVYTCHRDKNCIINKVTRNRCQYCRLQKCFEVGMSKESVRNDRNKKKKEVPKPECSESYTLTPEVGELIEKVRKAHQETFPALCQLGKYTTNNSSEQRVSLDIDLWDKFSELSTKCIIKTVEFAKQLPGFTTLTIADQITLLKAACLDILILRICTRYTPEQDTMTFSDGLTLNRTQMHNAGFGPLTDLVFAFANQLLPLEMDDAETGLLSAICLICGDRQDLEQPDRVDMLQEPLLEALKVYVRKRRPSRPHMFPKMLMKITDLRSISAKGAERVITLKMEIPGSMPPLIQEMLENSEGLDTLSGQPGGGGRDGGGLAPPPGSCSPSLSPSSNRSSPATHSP
Sequence of Transcription factor E2F1 (Homo sapiens) (Q01094 whole entry, looked up): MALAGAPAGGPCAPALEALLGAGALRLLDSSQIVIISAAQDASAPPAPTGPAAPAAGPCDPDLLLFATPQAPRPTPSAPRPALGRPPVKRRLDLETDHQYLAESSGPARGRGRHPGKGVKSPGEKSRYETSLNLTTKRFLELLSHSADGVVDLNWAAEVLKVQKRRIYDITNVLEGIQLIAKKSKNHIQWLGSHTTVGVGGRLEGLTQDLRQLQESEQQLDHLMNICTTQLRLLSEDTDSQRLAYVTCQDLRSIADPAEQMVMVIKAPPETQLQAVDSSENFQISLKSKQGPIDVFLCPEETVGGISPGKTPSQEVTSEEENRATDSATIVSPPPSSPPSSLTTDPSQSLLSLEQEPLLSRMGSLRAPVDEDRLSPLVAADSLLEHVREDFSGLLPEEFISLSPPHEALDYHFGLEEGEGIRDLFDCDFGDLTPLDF

Regarding `CCc1ccc(O)c(OC)c1`, the result in [1], in test [2], in test [3], in [4], in [5] and in [6] was inactive. Also, the outcome in test [7], in [8], in [9], in test [10], in [11] and in test [12] was inactive. The compound was classed as inactive in [13], in test [14], in [15] and in test [16].

The AC50 is the concentration giving half of the maximal activity seen. As for `CCCC1O[C@@H]2C[C@H]3[C@@H]4CCC5=CC(=O)C=C[C@]5(C)[C@H]4[C@@H](O)C[C@]3(C)[C@]2(C(=O)CO)O1` (some centres not stated), the AC50 in test [1] was 56.5 µM (active); in [3], 100 µM (active); in test [5], 165 µM (active); in [8] it was 100 µM (active). Further, the compound was classed as inactive in [2], in test [4], in test [6], in test [17], in test [7] and in test [18]. The compound was classed as inactive in test [9], in test [10], in test [11], in test [12], in test [13] and in test [14]. For the same compound, the result in [15] and in [16] was inactive.

On to `OCC#CCO`, for which the outcome in [1], in [2], in test [4], in [5], in test [6] and in test [17] was inactive. Also, the result in test [7], in test [18], in [8], in [9], in [11] and in [12] was inactive. Further, the call in [13], in test [14], in test [15] and in [16] was inactive.

On to `COCCOC(=O)c1ccccc1C(=O)OCCOC`, for which the result in test [1], in test [2], in test [3], in test [4], in test [5] and in test [6] was inactive. For the same compound, the outcome in [17], in [7], in test [18], in test [8], in test [9] and in [10] was inactive. For the same compound, the compound was classed as inactive in [12], in test [13], in [14], in test [15] and in [16].

Regarding `CC/C=C\CCOC(=O)CC`, the result in test [1], in test [2], in [4], in [5], in test [6] and in test [17] was inactive. Further, the outcome in test [18], in [8], in test [9], in test [10], in test [12] and in test [13] was inactive. Further, the compound was classed as inactive in test [14], in [15] and in test [16].

As for `CC(C)=CCCC(C)CCOC=O` (configuration not stated), the result in test [1], in test [2], in test [3], in [4], in test [5] and in test [6] was inactive. Further, the result in [17], in test [7], in [18], in test [8], in test [9] and in test [10] was inactive. The call in [11], in [12], in test [13], in test [14], in test [15] and in test [16] was inactive.

Consider `CCCCCCCCCCCCCCCC(=O)OC/C=C(C)/C=C/C=C(C)/C=C/C1=C(C)CCCC1(C)C`, for which the outcome in test [1], in [2], in test [4], in test [5], in test [6] and in [17] was inactive. In addition, the result in [7], in test [18], in test [8], in test [9], in [10] and in test [11] was inactive. Also, the result in test [12], in test [13], in test [14], in test [15] and in test [16] was inactive.
